We go through 5 compounds from PubChem BioAssay.

Experiment [1] can be described thus: compounds binding Alexa647 anti-His antibody – biochemical, small-molecule microarray, 635 nm fluorescence, artefact control for SMM control protein annotation, primary screen (AID 1128).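 Further: score merges feature fluorescence with signal-to-noise for each printed compound spot.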 Particulars: higher = more signal.
Experiment [2] concerns Human papillomavirus type 1a E7 protein (residues 1-88). As to the kind of experiment: HPV1a E7 small-molecule binders, primary screen, biochemical, small-molecule microarray, residues 1-88, 635 nm (AID 1129). Particulars: small-molecule microarray binding, fluorescence 635 nm; higher = more signal.
Experiment [3] deals with Focal adhesion kinase 1 (Homo sapiens) (UniProt Q05397). Kind of experiment: PTK2 protein binding on printed compound slides – biochemical, small-molecule microarray, 635/667 nm fluorescence, BSA, DTT, primary screen (AID 1130).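 Further: composite of spot emission at 667 nm and signal to noise over triplicate slides.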 Particulars: 635 nm fluorescence, higher = more signal.
Experiment [4] deals with Fibrinogen (Alexa647-labelled). As to the kind of experiment: Alexa647-fibrinogen binding to printed small molecules – biochemical, small-molecule microarray, 635/667 nm fluorescence, artefact control for SMM control-protein annotation, profiling panel (AID 1131).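 Further: z-score merges 667 nm fluorescence with per-spot signal-to-noise over triplicate slides.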 Particulars: fibrinogen-A647 binding fluorescence, higher = more signal.
The target in experiment [5] is Follistatin (Homo sapiens) (UniProt P19883). As to the kind of experiment: FST protein binding to printed compounds – biochemical, small-molecule microarray, 635/667 nm fluorescence, primary screen (AID 1132). Particulars: 635 nm fluorescence, higher = more signal.
Experiment [6] concerns the target Fibroblast growth factor 2 (Homo sapiens) (UniProt P09038). Kind of experiment: basic fibroblast growth factor binding to printed compounds – biochemical, small-molecule microarray, 635/667 nm fluorescence, primary screen (AID 1133). Particulars: FGF2, fluorescence 635/667, higher = more signal.
Experiment [7] can be described thus: JC-1 mitochondrial potential readout, lung cancer cells – cell-based, A549, JC-1 fluorescence, basal, 24 h, 100 nL, profiling panel (AID 1138).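 Further: A549 lung adenocarcinoma cells under basal conditions with no added stimulus; test concentration not given here.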 Particulars: higher = more signal.
The test system of a further experiment is Lefty1. Kind of experiment: Lefty1 protein binding to printed compounds – biochemical, small-molecule microarray, 635/667 nm fluorescence, primary screen (AID 1139). Particulars: fluorescence 635/667, higher = more signal.
Experiment [8] relates to wheat germ agglutinin (Triticum aestivum), Alexa647-labelled. As to the kind of experiment: Alexa647-WGA lectin binding to printed small molecules – biochemical, small-molecule microarray, 635/667 nm fluorescence, artefact control for SMM control-protein annotation, profiling panel (AID 1140).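 Further: score merges 667 nm feature emission with signal to noise over triplicate slides.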 Particulars: WGA-A647 binding, 635 nm fluorescence, higher = more signal.
The target of experiment [9] is Luciferin 4-monooxygenase (Photinus pyralis) (UniProt P08659). As to the kind of experiment: inhibition of purified Photinus pyralis luciferase – biochemical, luminescence, purified enzyme, 2006 set, primary screen (AID 1141).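 Further: cell-free assay with purified firefly luciferase at 100 ng per well in PBS; test concentration not given here.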 Particulars: purified firefly luciferase, SteadyGlo luminescence, 30 min; higher = more signal, called active from +8 up or from −8 down.
For experiment [10], the system named is Wnt5a (protein binding on small-molecule microarray). As to the kind of experiment: small molecules binding Wnt5a protein – biophysical, small-molecule microarray, 635/667 nm fluorescence, primary screen (AID 1142).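 Further: fluorescence read at 667 nm with signal to noise per printed feature.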 Particulars: 635 nm fluorescence, higher = more signal.
The nature of experiment [11]: ATP-based viability of Huh7 replicon cells – cell-based, CellTiter-Glo luminescence, basal, 48 h, cytotoxicity control for HCV replication inhibitor project, primary screen (AID 1143).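 Further: Huh7 hepatoma cells carrying a hepatitis C replication reporter with no stimulus; test concentration not given here.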 Particulars: higher = more signal, called active from +8 up or from −8 down. Background: In antiviral work, replicon cells carry a viral genome segment that copies itself.
Experiment [12] is described as follows: Pseudomonas biofilm growth suppression – PAO1 strain, BacTiter-Glo luminescence, LB-PBS, primary screen (AID 1144). Particulars: P. aeruginosa PAO1 biofilm, 12 h, higher = more signal.
Experiment [13] can be described thus: basal CRE-LacZ reporter activity in PC12 – cell-based, unstimulated, primary screen (AID 1145). Particulars: no forskolin, luminescence, 4.5 h, higher = more signal, called active from +8 up or from −8 down.
Experiment [14] can be described thus: forskolin-driven CRE-LacZ activity in PC12 – cell-based, CRE-LacZ reporter, forskolin-stimulated, primary screen (AID 1146).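 Further: PC12 cells with 6xCRE LacZ reporter stimulated by forskolin 10 µM; beta-galactosidase reporter signal reflecting CREB driven transcription.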 Particulars: luminescence, 4.5 h, higher = more signal, called active from +8 up or from −8 down.
Experiment [15] concerns the target Streptavidin (Streptomyces avidinii) (UniProt P22629). As to the kind of experiment: compounds binding control protein streptavidin – biophysical, small-molecule microarray, 635/667 nm fluorescence, artefact control for SMM compound annotation, primary screen (AID 1147).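 Further: signal reflects streptavidin binding to arrayed compounds as a control protein.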 Particulars: higher = more signal.
The nature of experiment [16]: probe aInhba binding on compound microarray – biochemical, small-molecule microarray, 635/667 nm fluorescence, primary screen (AID 1148).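 Further: score merges 667nm spot fluorescence with signal-to-noise for antibody binding to printed compounds.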 Particulars: higher = more signal.
The target in experiment [17] is Torsin-1A (Homo sapiens) (UniProt O14656). As to the kind of experiment: TOR1A wild-type binding on microarray – cell lysate, small-molecule microarray, lysate, 635/667 nm, primary screen (AID 1149). Particulars: COS7 hTOR1A-WT lysate, 635 nm fluorescence, higher = more signal.
The target is the same in experiment [18]. Kind of experiment: torsin A mutant lysate binding on microarrays – cell lysate, small-molecule microarray, COS7 lysate, 635/667 nm fluorescence, primary screen (AID 1150).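 Further: score pools 667 nm emission and signal to noise measuring lysate protein binding.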 Particulars: COS7 hTOR1A mutant lysate, 635 nm fluorescence, higher = more signal.
Experiment [19] has as its system Sonic hedgehog protein (Shh). As to the kind of experiment: Sonic hedgehog microarray binding compounds – biochemical, small-molecule microarray, 635/667 nm fluorescence, primary screen (AID 1151).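 Further: Shh protein binding to compounds spotted on small-molecule microarray slides; score combines spot fluorescence intensity with signal-to-noise across triplicate slides.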 Particulars: 635 nm fluorescence, higher = more signal.

SMILES strings stand for the structures. Active and inactive are the calls of the source. Unless noted, how the calls were made is not given here.

Sequence of Follistatin (Homo sapiens) (P19883 whole entry, looked up): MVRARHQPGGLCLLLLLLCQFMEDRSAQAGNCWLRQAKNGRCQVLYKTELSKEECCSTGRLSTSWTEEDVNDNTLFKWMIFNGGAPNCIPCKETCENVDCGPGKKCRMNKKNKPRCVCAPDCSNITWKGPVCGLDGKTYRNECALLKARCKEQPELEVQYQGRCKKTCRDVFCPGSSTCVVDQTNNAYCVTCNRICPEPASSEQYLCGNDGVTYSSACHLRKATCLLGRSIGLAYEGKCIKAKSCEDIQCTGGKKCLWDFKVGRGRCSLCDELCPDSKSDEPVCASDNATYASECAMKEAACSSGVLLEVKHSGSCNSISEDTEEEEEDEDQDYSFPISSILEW
Sequence of Fibroblast growth factor 2 (Homo sapiens) (P09038 whole entry, looked up): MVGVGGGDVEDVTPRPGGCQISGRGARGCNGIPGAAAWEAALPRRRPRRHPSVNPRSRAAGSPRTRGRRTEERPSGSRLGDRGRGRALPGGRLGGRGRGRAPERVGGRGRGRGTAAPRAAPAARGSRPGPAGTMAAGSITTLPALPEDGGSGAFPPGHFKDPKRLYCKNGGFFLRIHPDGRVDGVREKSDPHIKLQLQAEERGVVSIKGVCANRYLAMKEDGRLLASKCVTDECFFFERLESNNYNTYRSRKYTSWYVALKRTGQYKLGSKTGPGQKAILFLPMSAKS
Sequence of Torsin-1A (Homo sapiens) (O14656 whole entry, looked up): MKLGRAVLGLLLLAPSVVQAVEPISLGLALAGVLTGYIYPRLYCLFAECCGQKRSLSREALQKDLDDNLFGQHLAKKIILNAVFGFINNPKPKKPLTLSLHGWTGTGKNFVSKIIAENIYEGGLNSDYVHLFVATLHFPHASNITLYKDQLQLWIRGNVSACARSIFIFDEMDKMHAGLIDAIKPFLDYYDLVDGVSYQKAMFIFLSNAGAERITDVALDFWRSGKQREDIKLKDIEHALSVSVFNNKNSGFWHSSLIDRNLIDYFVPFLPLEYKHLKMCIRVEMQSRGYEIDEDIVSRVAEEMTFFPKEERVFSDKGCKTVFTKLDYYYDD
Sequence of Focal adhesion kinase 1 (Homo sapiens) (Q05397 whole entry, looked up): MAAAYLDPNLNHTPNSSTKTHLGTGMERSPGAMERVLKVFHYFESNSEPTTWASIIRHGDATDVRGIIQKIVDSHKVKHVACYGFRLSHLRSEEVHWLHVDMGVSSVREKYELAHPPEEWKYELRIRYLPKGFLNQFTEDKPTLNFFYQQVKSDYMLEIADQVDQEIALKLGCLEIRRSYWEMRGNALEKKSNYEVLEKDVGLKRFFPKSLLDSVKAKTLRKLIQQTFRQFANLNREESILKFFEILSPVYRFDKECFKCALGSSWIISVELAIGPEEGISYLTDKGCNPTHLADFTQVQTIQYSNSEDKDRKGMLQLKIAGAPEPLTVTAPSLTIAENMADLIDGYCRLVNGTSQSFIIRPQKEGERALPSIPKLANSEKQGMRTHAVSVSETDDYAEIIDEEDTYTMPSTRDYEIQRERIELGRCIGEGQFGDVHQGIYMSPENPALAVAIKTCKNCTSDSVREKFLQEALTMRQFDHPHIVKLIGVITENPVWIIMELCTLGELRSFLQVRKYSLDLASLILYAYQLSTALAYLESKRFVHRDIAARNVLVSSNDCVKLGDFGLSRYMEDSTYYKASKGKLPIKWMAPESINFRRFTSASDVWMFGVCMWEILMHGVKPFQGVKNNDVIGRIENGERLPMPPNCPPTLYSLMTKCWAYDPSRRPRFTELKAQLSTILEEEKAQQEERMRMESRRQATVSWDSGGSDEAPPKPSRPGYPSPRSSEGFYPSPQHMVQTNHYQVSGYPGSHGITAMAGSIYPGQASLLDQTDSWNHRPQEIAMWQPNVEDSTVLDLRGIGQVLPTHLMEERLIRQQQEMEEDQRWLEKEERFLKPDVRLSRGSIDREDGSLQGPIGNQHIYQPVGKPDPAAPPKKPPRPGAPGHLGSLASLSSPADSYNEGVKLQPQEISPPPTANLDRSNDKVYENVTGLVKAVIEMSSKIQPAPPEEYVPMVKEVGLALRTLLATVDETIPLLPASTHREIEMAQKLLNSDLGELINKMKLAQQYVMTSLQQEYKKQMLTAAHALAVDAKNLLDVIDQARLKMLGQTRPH
Sequence of Streptavidin (Streptomyces avidinii) (P22629 whole entry, looked up): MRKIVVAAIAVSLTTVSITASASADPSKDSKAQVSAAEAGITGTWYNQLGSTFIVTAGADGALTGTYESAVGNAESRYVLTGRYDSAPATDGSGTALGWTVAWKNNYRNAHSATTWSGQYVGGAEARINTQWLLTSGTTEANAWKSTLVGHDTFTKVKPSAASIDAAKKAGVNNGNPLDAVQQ
Sequence of Luciferin 4-monooxygenase (Photinus pyralis) (P08659 whole entry, looked up): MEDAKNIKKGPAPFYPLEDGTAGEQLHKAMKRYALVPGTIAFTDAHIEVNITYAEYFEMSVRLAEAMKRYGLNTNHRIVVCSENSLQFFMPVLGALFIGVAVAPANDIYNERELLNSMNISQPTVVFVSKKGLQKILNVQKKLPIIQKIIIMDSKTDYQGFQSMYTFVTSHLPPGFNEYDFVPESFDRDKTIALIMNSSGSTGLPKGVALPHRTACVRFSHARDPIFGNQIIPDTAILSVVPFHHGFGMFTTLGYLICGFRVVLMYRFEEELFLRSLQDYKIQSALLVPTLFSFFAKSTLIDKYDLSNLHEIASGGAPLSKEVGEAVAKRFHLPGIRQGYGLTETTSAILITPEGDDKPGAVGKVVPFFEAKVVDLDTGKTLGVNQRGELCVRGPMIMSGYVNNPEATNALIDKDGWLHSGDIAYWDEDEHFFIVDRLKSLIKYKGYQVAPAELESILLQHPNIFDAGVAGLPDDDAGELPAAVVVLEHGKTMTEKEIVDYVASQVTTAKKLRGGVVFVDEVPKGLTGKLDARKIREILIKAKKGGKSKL

As for `CN1C(=O)[C@]2(CCS(=O)(=O)c3ccccc3)N=C(c3ccc(OCCCO)cc3)O[C@@H]2c2ccccc21`, the composite z-score in experiment [1] is 2.44; in experiment [2], 1.27; in [3] it was 1.26; in experiment [4], 0.495; in experiment [5], 1.47; in experiment [6], 0.699. Also, the composite z-score in the experiment with Lefty1 was found to be 0.34; in [8], 0.318; in experiment [10], 0.088; in experiment [15] it was 0.294; in experiment [16], 0.174; with Torsin-1A (Homo sapiens) [17], 0.0148. For the same compound, the composite z-score with Torsin-1A (Homo sapiens) [18] was 1.16; in experiment [19], 1.54. Further, the z-score in [7] is 1.87; in experiment [9], -1.76 (inactive); in experiment [11], -3.67 (inactive); in experiment [12], 1.24 (inactive); in experiment [13] it was 1.34 (inactive); in [14], -0.547 (inactive).

In the case of `COc1ccccc1CN1C(=O)c2ccccc2[C@@H](C(=O)NCCCN(C)C)[C@@H]1c1ccc(CO)cc1`, the composite z-score is 0.802 in experiment [1]; 0.232 in experiment [2]; -0.492 in experiment [3]; -0.741 in experiment [4]; 0.104 in experiment [5]; 0.303 in experiment [6]. Further, the composite z-score is 0.409 in the experiment on Lefty1; 0.131 in experiment [8]; 0.0968 in experiment [10]; -0.523 in experiment [15]; 0.0028 in experiment [16]; -0.236 in the experiment with Torsin-1A (Homo sapiens) [17]. Besides, the composite z-score is -0.0195 with Torsin-1A (Homo sapiens) [18] and -0.0791 in experiment [19]. For the same compound, the z-score in experiment [7] is 2.1; in experiment [9] it was 0.731 (inactive); in experiment [11], -2.77 (inactive); in experiment [12], -1.58 (inactive); in experiment [13], 0.531 (inactive); in experiment [14], -0.744 (inactive).

Turning to `COCCOC(=O)N1C(=O)[C@@]2(c3cc(C#CC4(O)CCCCCC4)ccc31)[C@H](c1ccc(OCCO)cc1)N1[C@H](c3ccccc3)[C@H](c3ccccc3)OC(=O)[C@H]1[C@@H]2C(N)=O`, the composite z-score is 1.43 in [1]; 1.15 in experiment [2]; 0.528 in experiment [3]; 0.892 in experiment [4]; 1.38 in experiment [5]; 1.55 in experiment [6]. Further, the composite z-score in the experiment with Lefty1 worked out at 1.38; in experiment [8] it was 0.613; in experiment [10], 0.437; in experiment [15], 0.213; in experiment [16] it was 0.0804; with Torsin-1A (Homo sapiens) [17], 0.974. In addition, the composite z-score with Torsin-1A (Homo sapiens) [18] amounted to 0.861; in experiment [19], 1.33. The z-score in experiment [7] is -1.27; in experiment [9] it was -0.608 (inactive); in experiment [11] it was -4.15 (inactive); in experiment [12], 0.323 (inactive); in [13], 0.468 (inactive); in experiment [14], 0.595 (inactive).

On to `COC(=O)C1=CC(CCCO)=CC(C2CC2)N(Cc2cccc(OC(F)(F)F)c2)C=C1C(=O)OC` (stereo not given), for which the composite z-score was 1 in experiment [1]; 0.846 in experiment [2]; 1.03 in [3]; 0.884 in experiment [4]; 0.0058 in [5]; -0.653 in experiment [6]. The composite z-score in the experiment on Lefty1 was 0.126; in [8] it was 0.824; in [10], 0.172; in experiment [15], 0.307; in experiment [16], 0.0711; with Torsin-1A (Homo sapiens) [17] it was -0.38. Also, the composite z-score with Torsin-1A (Homo sapiens) [18] is 0.497; in experiment [19], -0.153. The z-score is 1.1 in experiment [7]; 0.189 (inactive) in [9]; -1.15 (inactive) in [11]; -0.393 (inactive) in experiment [12]; -0.0243 (inactive) in experiment [13]; 0.969 (inactive) in [14].

As for `C=CC(CO)NC(=O)OCC1c2ccccc2-c2ccccc21` (stereo not given), the composite z-score in experiment [1] was found to be 0.311; in experiment [2], 0.421; in [3], 0.476; in experiment [4] it was 0.578; in experiment [5] it was 0.763; in [6], 0.415. The composite z-score is 0.618 in the experiment with Lefty1; -0.105 in experiment [8]; 0.237 in [10]; 0.0333 in experiment [15]; -0.183 in experiment [16]; 0.743 in the experiment with Torsin-1A (Homo sapiens) [17]. Besides, the composite z-score with Torsin-1A (Homo sapiens) [18] was 0.724; in experiment [19], 0.775. Also, the z-score in experiment [7] is 0.02; in experiment [9] it was -0.409 (inactive); in experiment [11], 0.0812 (inactive); in experiment [12] it was 0.219 (inactive); in [13], 1.03 (inactive); in experiment [14] it was 0.584 (inactive).
